Laboratory results: article PMC4336329 (PLoS ONE, 2015)
The campaign covered roughly 310,000 compounds. About 14,000 (4.5%) showed an effect of 50% or more. Effects have a minus sign here. This excerpt belongs to a sample that is enriched for strong results.

biological target: human ether-à-go-go-related gene (hERG) potassium channel (human, UniProt Q12809); test: primary screen, population patch clamp on CHO cells stably expressing hERG; higher = less effect of the substance
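Note: peak tail current of the secondary pulse compared with the same well before compound.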

Chain of human ether-à-go-go-related gene (hERG) potassium channel (Q12809 whole entry, looked up): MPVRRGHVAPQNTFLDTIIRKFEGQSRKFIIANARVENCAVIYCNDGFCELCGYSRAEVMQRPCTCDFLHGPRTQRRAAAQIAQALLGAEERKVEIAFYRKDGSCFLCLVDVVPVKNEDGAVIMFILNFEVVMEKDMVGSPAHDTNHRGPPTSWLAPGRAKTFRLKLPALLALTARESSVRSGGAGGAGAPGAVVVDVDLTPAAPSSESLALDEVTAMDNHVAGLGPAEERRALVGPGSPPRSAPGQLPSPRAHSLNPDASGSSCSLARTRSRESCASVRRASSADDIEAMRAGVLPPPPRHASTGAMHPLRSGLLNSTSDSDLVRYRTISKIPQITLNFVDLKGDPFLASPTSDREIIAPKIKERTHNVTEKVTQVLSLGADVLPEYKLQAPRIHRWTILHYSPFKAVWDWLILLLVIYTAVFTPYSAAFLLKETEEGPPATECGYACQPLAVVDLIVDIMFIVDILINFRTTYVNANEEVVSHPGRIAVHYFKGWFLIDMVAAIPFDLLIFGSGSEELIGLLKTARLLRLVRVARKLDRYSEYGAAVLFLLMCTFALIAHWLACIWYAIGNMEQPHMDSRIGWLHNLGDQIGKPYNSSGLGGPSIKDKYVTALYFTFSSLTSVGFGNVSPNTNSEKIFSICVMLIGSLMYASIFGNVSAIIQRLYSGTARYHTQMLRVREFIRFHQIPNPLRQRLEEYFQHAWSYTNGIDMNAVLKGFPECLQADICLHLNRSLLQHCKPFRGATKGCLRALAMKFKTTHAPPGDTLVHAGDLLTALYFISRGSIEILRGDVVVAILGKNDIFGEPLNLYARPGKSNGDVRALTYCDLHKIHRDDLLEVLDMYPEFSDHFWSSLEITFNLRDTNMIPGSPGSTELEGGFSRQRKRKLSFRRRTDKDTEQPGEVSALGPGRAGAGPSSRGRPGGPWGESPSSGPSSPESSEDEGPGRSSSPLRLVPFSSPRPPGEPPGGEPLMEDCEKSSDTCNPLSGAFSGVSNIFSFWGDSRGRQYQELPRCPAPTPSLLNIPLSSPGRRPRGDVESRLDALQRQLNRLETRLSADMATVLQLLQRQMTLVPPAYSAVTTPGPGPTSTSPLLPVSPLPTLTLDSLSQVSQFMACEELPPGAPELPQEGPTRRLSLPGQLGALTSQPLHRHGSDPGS

| Compound | hERG current change (%, negative = inhibition) at 10uM [%] |
| --- | --- |
| COCCNC(=S)N1CCC(NC(=O)c2ccco2)CC1 | 15.7 |
| CCOc1ccc(Oc2ccc(Cl)cc2N)cc1.Cl | 2.9 |
| COc1ccc(S(=O)(=O)N2CCC(C(=O)NCc3ccco3)CC2)cc1 | -25.4 |
| Cc1ccc(CNC(=O)CCC(=O)Nc2nnc(C3CCCCC3)s2)cc1 | 17.6 |
| CCN1C[C@]2(COC)CC[C@H](OC)[C@@]34C1[C@]1(OCO[C@@]15C[C@H](OC)[C@H]1C[C@@H]3[C@@H]5[C@H]1OC)[C@@H](O)[C@H]24 | 10.5 |
| O=C(O)CCCCCNC(=O)c1ccccc1 | 8.89 |
| CC1C(=O)CC(c2ccccc2)NC1c1ccccc1 (stereo not drawn) | -7.08 |
| O=C(NCCc1c[nH]c2ccccc12)C1CCN(Cc2ccc(Br)cc2)CC1 | -54 |
| CCCN1CCN(S(=O)(=O)c2ccc(-n3cnnn3)cc2)CC1 | -28 |
| Cc1nn(-c2ccccc2)cc1/C=N/O | 0.476 |
| O=C(COC(=O)c1cccnc1Cl)Nc1cc(S(=O)(=O)N2CCCCC2)ccc1Cl | -18.9 |
| CCc1nnc(NC(=O)c2cc(C)oc2C)s1 | -10 |
| CN1CCCCc2c1nc1ccccc1c2N.O=C(O)c1cncc(Br)c1 | -82.5 |
| C=CCn1c(SCC(=O)N2CCc3ccccc3C2)nc2ccccc2c1=O | -61.5 |
| Cc1ccc(NC(=O)C2=C(C(=O)O)CCCC2)cc1F | 7.33 |
| OCCCNc1nnc(-c2ccccc2)c2ccccc12 | 2.95 |
| CCOC(=O)c1ccc(NC(=O)C(=O)NCc2ccco2)cc1 | 15.7 |
| COc1cccc(-c2nnc3sc(C4CCCCC4)nn23)c1 | -45.2 |
| OCC1(CCc2ccccc2)CCCN(CCCc2ccccc2)C1 (stereo not drawn) | -70.9 |
| O=C(CC1C(=O)NCCN1Cc1ccc(Cl)c(F)c1)NCC1CCOCC1 (stereo not drawn) | 9.07 |
| CCNC(=O)c1ccccc1NC(=O)c1cccc(S(=O)(=O)N2CCC(C)CC2)c1 | -55.4 |

| Compound | hERG current change (%, negative = inhibition) at 10uM [%] |
| --- | --- |
| OC1(c2ccc(Cl)cc2)CN(c2ccccc2)C2=[N+]1CCS2.[Br-] (stereo not drawn) | -50.4 |
| O=C(c1ccccc1)N1CCN(Cc2c[nH]c3ccccc23)CC1 | -16.4 |
| COc1ccccc1NC(=O)N1CCCC1C(=O)NCc1cccs1 (stereo not drawn) | 0.509 |
| Cc1ccc2c(c1)c1c3n2CCN(CC#N)C3CCC1 (stereo not drawn) | 2.24 |
| Cc1ccc(OCCCCNC(C)c2ccccc2)c(C)c1 (stereo not drawn) | 2.1 |
| O=c1c2c3c(sc2nc2n1CCCCC2)C(O)CCC3 (stereo not drawn) | 3.27 |
| O=C(Cc1ccccc1)NCC(=O)N1CCN(c2ccccc2)CC1 | 5.93 |
| CCN(CC)S(=O)(=O)c1ccc(S(=O)(=O)N2CCC(C(=O)NC3CCN(Cc4ccccc4)CC3)CC2)cc1 | 14.8 |
| O=C(NCCc1ccccc1)/C(=C\c1cccc([N+](=O)[O-])c1)NC(=O)c1ccco1 | -78.6 |
| O=C(COc1ccccc1)N1CCCC1 | 15.6 |
| CCC[N+]12CCC(CC1)C(C(O)(c1ccccc1)c1ccccc1)C2.[Br-] (stereo not drawn) | -0.95 |
| O=C(O)CC1c2ccccc2CCN1S(=O)(=O)c1ccccc1 (stereo not drawn) | -1.51 |
| O=C(NCCCN1CCOCC1)c1sc2ccccc2c1Cl | -9.81 |
| COCCN1CCN(C(=O)c2ccc3c(c2)S(=O)(=O)c2ccccc2C3=O)CC1 | -1.17 |
| Brc1ccc2ncnc(NCc3ccco3)c2c1 | -39.5 |
| C=CCN1CCN(C(=O)CCc2ccccc2)CC1 | 13.8 |
| CCCCN(C)CCNC(=S)Nc1ccc2nc(N3CCN(CC)CC3)cc(C)c2c1 | 2.83 |
| CCOC(=O)[C@H]1[C@H]2COc3ccc(Cl)cc3[C@@H]2N2C(=O)c3cc(Cl)ccc3NC(=O)[C@@]12C | 3.59 |
| O=C(c1ccc(Cl)cc1)N1CCN(c2cc(=O)[nH]nc2-c2ccccc2)CC1 | -58.3 |
| Cc1cccc(C(=O)N2CCCC(Nc3ccc(C(C)C)cc3)C2)n1 (stereo not drawn) | 0.95 |
| COc1cc2[nH]c(=O)n(Cc3ccc(C(=O)N4CCC(N5CCCCC5)CC4)cc3)c(=O)c2cc1OC | 12.3 |

| Compound | hERG current change (%, negative = inhibition) at 10uM [%] |
| --- | --- |
| COc1ccc(C(=O)c2cn[nH]c2-c2ccc(C)cc2O)cc1 | -2.49 |
| COc1ccc(CNCc2ccc(C)cc2)c(OC)c1.O=C(O)C(=O)O | -31.3 |
| COc1ccc(/C=N/n2cnc3c([nH]c4ccccc43)c2=O)cc1COc1ccccn1 | -8.67 |
| CCOC(=O)CNC(=O)CSc1nnc(Cn2cnc3ccccc32)n1C | -0.389 |
| CN(C)C(=O)Cn1c(SCC(=O)NC2CCCCC2)nc2ccccc21 | 7.7 |
| CCCCCOc1ccc(CSCCNC(=S)Nc2ccccc2)cc1 | -5.94 |
| CCCN(CCC)CC(O)COc1ccc([N+](=O)[O-])cc1 (stereo not drawn) | -77.1 |
| Cc1ccc(-c2onc(C)c2C)cc1S(=O)(=O)N1CCOc2ccccc21 | 9.26 |
| Clc1ccc(OCCCN2CCCC2)cc1Cl.O=C(O)C(=O)O | -67.7 |
| O=C(NCCS(=O)(=O)N1CCN(c2ccccc2F)CC1)c1cc(=O)c2ccccc2o1 | 15 |
| O=[N+]([O-])c1cc2c(cc1[N+](=O)[O-])OCCOCCOCCOCCO2 | -59.3 |
| CCS(=O)(=O)N1CCN(Cc2ccc([N+](=O)[O-])cc2)CC1.O=C(O)C(=O)O | -44.4 |
| COc1ccc(N2CCN(CCNC(=O)CCNS(=O)(=O)c3cccs3)CC2)cc1 | -24.7 |
| CN1CCN(C(c2ccc(Cl)cc2)c2cc(Cl)c3cccnc3c2O)CC1 (stereo not drawn) | 7.12 |
| CC1(C(=O)N/N=C/c2ccc3c(c2)OCO3)CC1(Br)Br (stereo not drawn) | -5.57 |
| Cn1c(=O)[nH]c(=O)c2c1nc(NC1CCCC1)n2Cc1ccccc1 | 15.8 |
| O=C(Cc1coc(-c2ccc(F)cc2)n1)Nc1ccccc1 | -15.4 |
| O=C(Nc1ccc(-n2cnnn2)cc1)C1CCCN1C(=O)Nc1ccc(Br)cc1 (stereo not drawn) | -79.9 |
| CCOC(=O)C(Cc1c(F)cccc1F)(NC(C)=O)C(=O)OCC | 8.41 |
| O=C(/C=C/c1ccc([N+](=O)[O-])cc1)N1CCN(c2ccccc2F)CC1 | -34.2 |
| Cc1ccc(-c2nc(C3CCCN(S(=O)(=O)c4ccc(C)cc4)C3)no2)cc1 (stereo not drawn) | 12.2 |

| Compound | hERG current change (%, negative = inhibition) at 10uM [%] |
| --- | --- |
| CCN1CC(CN(C)Cc2nc(-c3ccc(C(F)(F)F)cc3)oc2C)CC1=O (stereo not drawn) | -51.5 |
| Cc1ccc(NC(=O)CSc2nc3ccccc3c(=O)n2CCCN2CCCCC2)cc1C | -71.9 |
| O=C(O)C(=O)O.c1ccc(CN2CCC(N3CCC(N4CCCCCC4)CC3)CC2)cc1 | 16.5 |
| CC(C)(C)c1ccc(OC(=O)N2CCOCC2)cc1 | 14 |
| COC(=O)[C@@H]1C[C@@]2(O)[C@H](O)[C@H](O)[C@H](O)C[C@H]2N1CC1CC1 | 6.98 |
| COc1ccc(CCn2c(O)c(C=Nc3ccc(NC(C)=O)cc3)c(=O)[nH]c2=O)cc1OC | 27.6 |
| O=c1[nH]c(=S)n(CCC2=CCCCC2)c(O)c1/C=N/N1CCOCC1 | -41.8 |
| O=[N+]([O-])c1cc([N+](=O)[O-])c(N2CCCCCC2)cc1NCCO | -13.4 |
| O=C(COc1ccccc1)N1CCN(C(=O)COc2ccccc2)CC1 | -32.2 |
| Cn1nc(C(=O)NNC(=O)CCc2ccccc2Cl)c2ccccc2c1=O | -53.9 |
| Cc1ccc(-c2cc(C(=O)Nc3ccccc3C)c3ccccc3n2)o1 | 9.38 |
| COc1ccccc1C(=O)C1CCCN(Cc2cnc(C)s2)C1 (stereo not drawn) | -8.13 |
| CCNC(=O)COc1ccc(S(=O)(=O)Nc2ccccc2)cc1 | -1.85 |
| COc1ccc(CNC[C@@H](CCCCN(C)Cc2ccc(OC)cc2)N2C[C@H](c3ccccc3)N(CCc3ccc(Cl)c(Cl)c3)C(=O)C2=O)cc1 | -80.3 |
| Fc1cccc(NCc2ccoc2)c1 | -7.89 |
| COc1ccccc1N1CCN(C(=O)c2ccccc2Oc2ccccc2)CC1 | -25.7 |
| Cc1oc(-c2cccs2)nc1CN1CCN(Cc2ccc(F)c(F)c2)C(CCO)C1 (stereo not drawn) | -47.2 |
| CC1CCN(C(=S)Nc2ccc(F)cc2)CC1 | 3.1 |
